Consider 100 compounds from PubChem BioAssay AID493030 (The Scripps Research Institute Molecular Screening Center, 2011).

The structures appear in SMILES notation. Among all 2,300 compounds or so, about 1,500 (65%) were called active. The set was probably picked from earlier hits. A selection follows. Values without a mark were called inactive.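 Rule for the calls: active = mean inhibition over three repeats above a set limit taken from the earlier primary screen (cut at about 30% in these data); inactive = the rest.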

This assay addresses Platelet-activating factor acetylhydrolase 2, cytoplasmic (Homo sapiens) (UniProt Q99487). The assay is described as follows: inhibition of cytoplasmic PAF acetylhydrolase 2 – biochemical, fluorescence polarization, human, confirmation (AID 493030).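 Note: inhibitor blocks binding of rhodamine activity probe so polarization falls; 0% = enzyme with DMSO and 100% = wells lacking PAFAH2 protein.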 The conditions noted are these: recombinant PAFAH2, FP-rhodamine activity probe, at 3.39 µM, active compounds read high.
Consider `Cc1cnc(NC(=O)CSc2c(Cl)cccc2Cl)s1`, for which the inhibition is 21.7%.

For `O=C(COC(=O)c1ccc([N+](=O)[O-])o1)NC12CC3CC(CC(C3)C1)C2`, the inhibition was 46.4% (active).

On to `O=C(Nc1nnc(SCc2c(Cl)cccc2Cl)s1)C1CCCO1` (stereo not given), for which the inhibition is 24%.

Consider `CCc1c(SCCC(=O)O)nc2ccccc2c1C`, for which the inhibition was -1.24%.

On to `Cn1cccc1C(=O)OCC(=O)c1ccc(Br)s1`, for which the inhibition is 21%.

Turning to `O=C(COC(=O)c1cccc(Cl)c1)NC1CCCCCCC1`, the inhibition is 67.1% (active).

On to `O=C(COC(=O)c1n[nH]c2ccccc12)NCc1ccccc1`, for which the inhibition is 28.3%.

As to `O=c1[nH]n(-c2ccc([N+](=O)[O-])cc2)c(=O)c2ccccc12`, the inhibition is 32.6% (active).

Turning to `CCOc1ncccc1C(=O)OCC(=O)Nc1cccc(S(=O)(=O)N2CCCCCC2)c1`, the inhibition is 57.6% (active).

In the case of `COc1ccccc1CNC(=O)COC(=O)c1sc(C)nc1C`, the inhibition was 21%.

Consider `O=C(Nc1nnc(SCc2ccccc2Cl)s1)c1cccc([N+](=O)[O-])c1`, for which the inhibition is 22.6%.

Take `O=C(COC(=O)c1ccc(F)cc1)Nc1ccc2c(c1)OCO2`: the inhibition was 72.8% (active).

`COc1cc(NC(=O)COC(=O)c2ccc([N+](=O)[O-])s2)cc(OC)c1OC`: the inhibition is 35.9% (active).

Turning to `COc1cc(C(=O)OCC(=O)NC23CC4CC(CC(C4)C2)C3)cc(OC)c1OC`, the inhibition was 67.7% (active).

For `CCCCN1Cc2c(nc3cc(-c4ccccc4)[nH]n3c2=O)C1=O`, the inhibition is 5.46%.

For the compound `CC(C)c1ccc(NC(=O)COC(=O)c2ccc(CN3CCCC3=O)cc2)cc1`, the inhibition is 66.8% (active).

Take `CC(=O)Nc1ccc(NC(=O)COC(=O)c2ccccc2C(=O)c2ccccc2)cc1`: the inhibition was 18.4%.

As to `Cc1c(Cl)cnc(NC(=O)COC(=O)C2CCCC2)c1Cl`, the inhibition is 15.8%.

As for `O=C(COC(=O)/C=C/c1cccc(Cl)c1)NCc1cccs1`, the inhibition was 35% (active).

As for `Cc1ccc(Cl)cc1NC(=O)COC(=O)C1CCCCC1`, the inhibition is 17.7%.

Take `N#Cc1cccc(NC(=O)COC(=O)c2ccccc2C(=O)c2ccc(Cl)c([N+](=O)[O-])c2)c1`: the inhibition is 34.2% (active).

In the case of `O=C(OCc1cn(-c2ccc(Cl)c(Cl)c2)nn1)c1ccccc1Cl`, the inhibition was 43.1% (active).

As for `Cc1ccc(-c2nc3c(cnn3-c3ccccc3)c(=O)o2)cc1`, the inhibition was 44% (active).

With `Cc1ccc(NC(=O)COC(=O)C2C3CC4OC(=O)C2C4C3)cc1Cl` (stereo not given), the inhibition was 76% (active).

Consider `Cc1ccc(C(=O)OCC(=O)Nc2ccc(Cl)cn2)cc1S(=O)(=O)N1CCOCC1`, for which the inhibition was 54.4% (active).

As to `COc1ccc(S(=O)(=O)N2CCOCC2)cc1NC(=O)Cc1coc2cc(C)ccc12`, the inhibition was 46.8% (active).

Consider `O=C(COC(=O)c1ccc2c(c1)OCCO2)NCc1ccccc1Cl`, for which the inhibition is 78.9% (active).

Turning to `NC(=O)Nc1ccc(C(=O)OCC(=O)NC2CCCc3ccccc32)cc1` (stereo not given), the inhibition is 67.4% (active).

For the compound `O=[N+]([O-])c1ccc(C=Nc2ccc(Cl)cc2Cl)s1`, the inhibition was 7.11%.

For the compound `CCC1OC(c2ccc([N+](=O)[O-])cc2)=Nc2ccccc21` (stereo not given), the inhibition is 13.7%.

As to `COc1cc(/C=C/C(=O)OCC(=O)NCCCc2ccccc2)ccc1O`, the inhibition is 35.2% (active).

As to `O=C(COC(=O)C1CC2C=CC1C2)Nc1ccccc1` (stereo not given), the inhibition is 69.6% (active).

Regarding `COc1cc(/C=C/C(=O)OCC(=O)Nc2cccc(Oc3ccccc3)c2)ccc1O`, the inhibition is 61.8% (active).

As to `O=C(COC(=O)c1cccnc1Cl)NC12CC3CC(CC(C3)C1)C2`, the inhibition was 74.8% (active).

`COc1ccc(NC(=O)CC(NC(C)c2ccccc2)C(=O)O)cc1` (stereo not given): the inhibition is 1.53%.

`CCC(C)C(NC(=O)C1CCC(=O)N1C(=O)OCc1ccccc1)C(=O)NC(C(=O)N1CCCC1C(N)=O)C(C)CC` (stereo not given): the inhibition was 40.4% (active).

Regarding `O=C(COC(=O)c1ccccc1)Nc1cccc(S(=O)(=O)N2CCOCC2)c1`, the inhibition was 33.4% (active).

In the case of `COc1ccc(/C=C/C(=O)OCC(=O)Nc2cccc(Oc3ccccc3)c2)c(OC)c1`, the inhibition is 34.4% (active).

Consider `COc1ccc(C2=NN(c3nc4ccccc4s3)C(=O)C2)cc1`, for which the inhibition was 46.9% (active).

For `O=C(COC(=O)c1cccs1)Nc1ccccc1Cl`, the inhibition was 55.6% (active).

For the compound `O=C(COC(=O)c1ccccc1C(=O)c1ccccc1)c1ccco1`, the inhibition was 33.5% (active).

Turning to `O=C(COC(=O)/C=C/c1ccc(S(=O)(=O)N2CCCCCC2)cc1)NCc1ccccc1Cl`, the inhibition was 24.4%.

`O=C(COC(=O)C1CCCCC1)Nc1ccc([N+](=O)[O-])cc1`: the inhibition is 40.8% (active).

With `CCN(CC)c1ccc(C(=O)OCC(=O)c2ccco2)cc1`, the inhibition was 40.6% (active).

Regarding `CS(=O)(=O)c1ccc(Cl)c(NC(=O)COC(=O)c2cccc(S(=O)(=O)N3CCCC3)c2)c1`, the inhibition was 21.3%.

For `C=CCOc1ccc(/C=C/C(=O)OCC(=O)NC(C)c2ccc(F)cc2)cc1` (stereo not given), the inhibition was 32.5% (active).

In the case of `CC(C)CNC(=O)COC(=O)/C=C/c1ccco1`, the inhibition was 70.3% (active).

With `COc1ccc(C(=O)OCC(=O)NCC2CCCCC2)cc1S(=O)(=O)N1CCCc2ccccc21`, the inhibition was 60.8% (active).

Regarding `Oc1c(Cl)cc(Cl)c(Cl)c1Cc1c(O)c(Cl)cc(Cl)c1Cl`, the inhibition was 23.1%.

Take `O=c1oc(/C=C/c2ccccc2)nc2ccccc12`: the inhibition was 79.7% (active).

For `O=c1oc(-c2ccco2)nc2sc3c(c12)CCCCC3`, the inhibition is 34.2% (active).

With `C=CCOc1ccc(/C=C/C(=O)OCC(=O)NC2CCCCCC2)cc1`, the inhibition is 77.1% (active).

Consider `COc1ccc(S(=O)(=O)N2CCOCC2)cc1NC(=O)Cc1c(F)cccc1Cl`, for which the inhibition was 24.1%.

Consider `CCS(=O)(=O)c1ccc(O)c(NC(=O)COc2ccc(Cl)cc2)c1`, for which the inhibition is 60.8% (active).

Turning to `COc1ccc(OC)c(/C=C/C(=O)OCC(=O)Nc2ccc3c(c2)OCCO3)c1`, the inhibition was 48.2% (active).

`O=C(COC(=O)c1n[nH]c2ccccc12)Nc1ccccc1Br`: the inhibition is 38.6% (active).

For the compound `Cc1cc(NC(=O)COC(=O)/C=C/c2ccc(C)o2)no1`, the inhibition was 14.1%.

In the case of `O=C(COC(=O)c1ccc2c(c1)OCCO2)NCc1ccccc1`, the inhibition was 45.8% (active).

Turning to `Cc1ccc2c(=O)oc(N(C)C)nc2c1`, the inhibition is 38.2% (active).

`COc1cccc(C(=O)n2ccc(-c3cccs3)n2)c1`: the inhibition was 11.4%.

Turning to `CC(C)(C)c1ccc(/C=C2\Oc3c(ccc(O)c3CN3CCN(CCO)CC3)C2=O)cc1`, the inhibition is 66.7% (active).

In the case of `O=C(COC(=O)c1ccccc1Cl)NC1CCCCCCC1`, the inhibition is 70.3% (active).

Take `O=C(Cc1ccc(S(=O)(=O)N2CCOCC2)s1)NCCOc1ccccc1F`: the inhibition was 30.5% (active).

`COc1ccc(C(=O)OCC(=O)Nc2cccc(C(C)=O)c2)cc1OC`: the inhibition is 79% (active).

`CC1CC1C(=O)OCC(=O)Nc1cccc(F)c1` (stereo not given): the inhibition is 83.6% (active).

`Cc1cc(C(=O)OCC(=O)Nc2ccc(F)c(F)c2)c(C)o1`: the inhibition was 74.4% (active).

Take `COCCNC(=O)/C(C#N)=C/c1cccc(OCc2ccccc2)c1`: the inhibition was 12%.

`Cc1ccc(/C=C/C(=O)OCC(=O)Nc2cccnc2Cl)cc1`: the inhibition is 23.7%.

On to `O=C(COC(=O)c1ccccc1SCC(=O)N1CCCC1)Nc1ccccc1OC(F)F`, for which the inhibition was 25.9%.

With `CC(C)COC(=O)n1c(=O)oc2ccc(S(=O)(=O)N3CCCCC3)cc21`, the inhibition is 69.2% (active).

In the case of `CCc1ccc(C(=O)OCC(=O)NCC(F)(F)F)cc1`, the inhibition was 51.9% (active).

Take `COc1ccc(S(=O)(=O)N2CCOCC2)cc1NC(=O)CC1CC2CCC1C2` (stereo not given): the inhibition is 60.8% (active).

Regarding `Cc1cccc(C(=O)OCC(=O)Nc2ccc(F)cc2)c1`, the inhibition is 81.4% (active).

On to `Cc1ccc(NC(=O)COC(=O)C2CC2)cc1S(=O)(=O)N1CCOCC1`, for which the inhibition was 61.3% (active).

Turning to `O=C(COC(=O)/C=C/c1ccc(Br)o1)Nc1cccc(S(=O)(=O)N2CCOCC2)c1`, the inhibition was 26.4%.

On to `Cc1ccc(F)cc1S(=O)(=O)Nc1cccc(C(=O)N2CCCC(C(N)=O)C2)c1` (stereo not given), for which the inhibition was 12.6%.

In the case of `Cc1cc(C(=O)COC(=O)C2CC2)c(C)n1-c1ccc(F)cc1`, the inhibition was 36.1% (active).

For the compound `CC(=O)c1c(C)[nH]c(C(=O)OCC(=O)NCCC(C)C)c1C`, the inhibition is 22.4%.

As for `Cc1ccc2c(c1)C1CN(C)CCC1N2C(=O)c1ccccc1NS(=O)(=O)c1ccc(F)cc1C` (stereo not given), the inhibition is 34.1% (active).

`COc1ccccc1CNC(=O)COC(=O)c1cccs1`: the inhibition was 41.8% (active).

As to `O=C(COC(=O)/C=C/c1cccs1)NC1CCCCC1`, the inhibition was 87.9% (active).

For `CCOC(=O)CCCN1CC(O)=C(c2nc3ccccc3s2)C1=N`, the inhibition is 28.1%.

Consider `O=C(O)c1ccccc1N=N/C(=N/Nc1cc(S(=O)(=O)O)ccc1O)c1ccccc1`, for which the inhibition is 8.84%.

As to `O=C(ON=C1CCN(S(=O)(=O)c2ccccc2)CC1)c1ccc(Cl)cc1`, the inhibition was 87.2% (active).

`CC(NC(=O)COC(=O)c1ccc2c(c1)OCO2)c1ccccc1` (stereo not given): the inhibition was 45.8% (active).

For `O=C(c1cccnc1)N(c1cc2sc(=O)oc2c2ccccc12)S(=O)(=O)c1ccccc1`, the inhibition was 25%.

Take `Oc1oc(-c2ccccc2Br)nc1/C=N/c1ccccn1`: the inhibition is 52.6% (active).

Consider `Cc1cccc(/C=N/NC(=O)CNc2cccc3ccccc23)n1`, for which the inhibition was 30.5% (active).

As to `C/C=C/C=C/C(=O)OCC(=O)Nc1ccc(Cl)cc1`, the inhibition was 82.9% (active).

For `COc1ccc(/C=C/C(=O)OCC(=O)NCc2cccs2)cc1OC`, the inhibition is 56.9% (active).

Turning to `Cc1cc(C(=O)OCC(=O)Nc2ccccc2Cl)c(C)o1`, the inhibition is 31.5% (active).

With `COc1ccc(C(=O)ON=C2c3ccccc3-c3ccccc32)cc1OC`, the inhibition is 68.7% (active).

Regarding `COc1ccc(C(=O)OCC(=O)c2ccc(Cl)s2)c(OC)c1OC`, the inhibition was 73.5% (active).

With `CCc1ccc(C(=O)OCC(=O)Nc2cccc(S(=O)(=O)NC3=NCCCCC3)c2)cc1`, the inhibition is 51.8% (active).

Consider `O=C(COC(=O)C12CC3CC(CC(O)(C3)C1)C2)NC12CC3CC(CC(C3)C1)C2`, for which the inhibition is 77.7% (active).

On to `O=C(COC(=O)c1ccco1)Nc1ccc(Cl)cn1`, for which the inhibition is 33.1% (active).

As to `COc1ccc(/C=C/C(=O)OCC(=O)NC2CCCCCC2)cc1OC`, the inhibition was 79.4% (active).

Turning to `O=C(COC(=O)/C=C/c1ccc(OC(F)F)cc1)NC1CCCCC1`, the inhibition was 62.1% (active).

Regarding `CC(=O)Nc1ccc(C(=O)OCC(=O)Nc2ccc([N+](=O)[O-])cc2C(F)(F)F)cc1`, the inhibition is 34.5% (active).

As for `CC1=NN(c2ccc(Cl)c(C(=O)O)c2)C(=O)/C1=C/c1ccc(-c2ccccc2[N+](=O)[O-])o1`, the inhibition is 27.5%.
